# Assay results as given in PubChem BioAssay (NCI).
# Compounds without any hit were thinned out: in the full panel of roughly 83,000, 20% have a hit.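 How to read the values: 0–100, growth inhibition (40 = 60% inhibited); 0, no net growth; -100 to 0, cell death (-40 = 40% of starting cells died; -100 = all dead).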 Values without a mark were called inactive. Activity calls are given as the source filed them.
# Test system: LOX IMVI melanoma
# Assay: NCI-60 one-dose screen, 48 h (100 = growth as untreated, 0 = no growth, -100 = all killed)
# Conditions: 10 µM unless noted
# Experimental: Growth inhibition of the LOX IMVI human tumor cell line is measured as a screen for anti-cancer activity. Cells are grown in 96 well plates and exposed to the test compound for 48 hours. Compounds are tested at a single concentration, which is 10^-5 M for most compounds. The reported endpoint is percent growth (GI% or GIPRCNT), where numbers from 0 - 100% represent growth inhibition, and numbers from -100% - 0 represent cell death. For example, a value of 40 represents 60% growth inhibition. A value of 0 means no net growth occurred over the course of the experiment. A value of -40 indicates 40% of cells at the beginning of the experiment died by the end of the experiment. A value of -100 means all cells are dead at the end of the experiment.
# NCI-60 Human Tumor Cell Lines Screen was performed using the standard one-dose NCI protocol, which is described in more detail at https://dtp.cancer.gov/discovery_development/nci-60/default.htm.
# Compounds with GIPRCNT values below 10 were considered active. Activity score was based on GIPRCNT using the following formula: […]
# Score is 0 for GIPRCNT values of 100 or above, 50 for GIPRCNT values of 0, and 100 for GIPRCNT values of -100.
row,Compound,growth
1,CC(C)CSc1ncnc2nc[nH]c12,98%
2,O=c1cc(-c2ccccc2)oc2c(O)c(O)ccc12,53.9%
3,Cc1ccc(S(=O)(=O)n2cc(C(=O)C(=O)N3CCCCC3)c3ccccc32)cc1,71.9%
4,CCOC(=O)C(=Cc1ccccc1[N+](=O)[O-])C(=O)OCC,-18.5% (active)
5,CCOC(=O)c1nn(C2CCCCO2)c2ccc(NC(=O)CN3CCOCC3)cc12 (stereo not given),98.2%
6,COc1cc(/C=C/C(=O)/C=C/c2ccc(-n3ccnc3C)cc2)ccc1O,-88.7% (active)
7,CC(C)CCSC1=CC(=O)c2ccccc2C1=O,38%
8,C=CCCCCCCCCC(=O)OC(C)C,100%
9,COc1ccc(C(=O)CSc2nnc(-c3cc(-c4ccccc4)nc4ccccc34)o2)cc1,101%
10,CC(C)C1=NOC(=O)C1=Cc1cn(-c2cccnc2)nc1-c1ccccc1,80.2%
11,Cc1cc(-c2ccc(N=Nc3c(S(=O)(=O)O)cc4cc(S(=O)(=O)O)cc(N)c4c3O)c(C)c2)ccc1N=Nc1cc(S(=O)(=O)O)c2ccccc2c1O,106%
12,O=C(Nc1cccnc1)c1ccc2ccc3ccc(C(=O)Nc4cccnc4)nc3c2n1,14%
13,CCCCCn1c(C)cc(/C=C\c2ccc3cc(C)ccc3[n+]2C)c1C,-72.4% (active)
14,O=C(CSc1nc2ccc([N+](=O)[O-])cc2[nH]1)Nc1cccc(Cl)c1,27.7%
15,COc1ccc(C2CC(c3ccc4ccccc4c3)=NN2c2nc(O)c(C3=c4cc(OC)ccc4=NC3=O)s2)cc1 (stereo not given),-77.6% (active)
16,C=C(C)[C@@H]1CC[C@]2(C(N)=O)CC[C@]3(C)[C@H](CC[C@@H]4[C@@]5(C)C/C(=C/c6cccnc6)C(=O)C(C)(C)[C@@H]5CC[C@]43C)[C@@H]12,-41.5% [100 µM] (active)
17,Cc1ccc(S(=O)(=O)Oc2ccc([N+](=O)[O-])cc2[N+](=O)[O-])cc1,10.1%
18,c1ccc(-c2nc(N3CCCNCC3)c3nc(-c4ccccc4)oc3n2)cc1,-95.7% (active)
19,Cc1ccc(N)c(O)c1,86.6%
20,O=C1CC(c2ccc3c(c2)OCO3)Nc2ccccc21 (stereo not given),37.4%

row,Compound,growth
1,O=C(N=c1n(-c2ccccc2)nc2n1CCN2C1=NCCN1C(=O)c1ccc(Cl)cc1)c1ccc(Cl)cc1,86.6%
2,C#CC(OC(=O)N(C)C)(c1ccccc1)c1ccc(F)cc1 (stereo not given),78.3%
3,C=C(C)C1CCC2(C(=O)O)CCC3(C)C(CCC4C5(C)CCC(OC(=O)NCc6ccccc6)C(C)(C)C5CCC43C)C12 (stereo not given),39.8%
4,CC1(C)CC[C@]23CC[C@]4(C)[C@H](CC[C@@H]5[C@@]6(C)C/C(=C/c7cccnc7)C(=O)C(C)(C)[C@@H]6CC[C@]54C)[C@H]2[C@H]1OC3=O,29.2% [100 µM]
5,COc1ccc(/C=C(/C(=O)c2ccc(Cl)cc2)C(=O)C(F)(F)F)cc1,95.6%
6,N#C/C(=C(/O)CCCO)c1nc2ccccc2c(=O)[nH]1,98%
7,Cc1cc(C)c(-c2cc(O)c(-c3c(C)cc(C)cc3C)cc2O)c(C)c1,41.8%
8,Cc1cnc(N)nc1OCC(C)(C)CNC(=O)c1cccc(-c2ccc(S(=O)(=O)Nc3ccc4c(c3)N(C(=O)C3CC3)CCC4)cc2)c1,76.6%
9,CCN(CC)c1ccc(/C=C/c2ccc3cc(C)ccc3[n+]2CC)cc1,-8.32% (active)
10,C1=C[C@H]2O[C@@H]1c1ccc3[nH]ccc3c12,100%
11,CC(C)[C@H]1COC(=O)N1[C@@H]1C(=O)N([C@@H](CCC(=O)N2CCN(C3CCCC3)CC2)C(=O)N[C@@H]2CCCc3ccccc32)[C@@H]1/C=C/c1cccc(Cl)c1,-18.3% (active)
12,O=C1COCCN1c1ccc(NCc2cn(Cc3ccc(F)cc3)c3ccccc23)cc1,83.9%
13,O=[N+]([O-])c1cc([N+](=O)[O-])c(C(F)(F)F)cc1NN=C(c1ccc(O)cc1)c1ccc(O)cc1,14%
14,O=C1CC(C(F)(F)F)Cc2nc3ccc(Br)cc3cc21 (stereo not given),91.1%
15,Oc1cc(Nc2ccnc3cc(Cl)ccc23)c2ncccc2c1,72.7%
16,O=C(CSc1nc2ccc([N+](=O)[O-])cc2[nH]1)Nc1ccc(F)c(Cl)c1,24.2%
17,O=C(N/N=C/c1c(Cl)cccc1Cl)c1cccc(Nc2ccnc(C(F)(F)F)c2)c1,83.7%
18,Cn1cc(-c2noc(C(=O)c3cn(C)c4ncc(Br)cc34)n2)c2ccccc21,96.8%
19,Cn1cc(-c2noc(-c3cn(C)c4ncc(F)cc34)n2)c2cc(Cl)ccc21,52.5%
20,COc1c(C(C)=O)c(OCCCCOc2c(C(C)=O)c(OC)c3ccoc3c2OC)c(OC)c2occc12,74.5%
